Read-out in assay [1]: Monokine induced gamma interferon (MIG), CXCL9 (gene 4283)
The assay is described as follows: BSK_hDFCGF_MIG: BioMAP Diversity Plus: hDFCGF Assay for Monokine induced gamma interferon (MIG) Biomarker Activity (AID 2283063). Conditions: primary human foreskin fibroblasts; actives raise or lower the signal. Summed up:
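MIG signal, determined by ELISA, reflects 24 h chemical exposure of human skin primary fibroblasts. DMSO serves as negative control and baseline.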

Read-out in assay [2]: Matrix Metallopeptidase 1 (MMP1), MMP1 (gene 4312)
The assay is described as follows: BSK_hDFCGF_MMP1: BioMAP Diversity Plus: hDFCGF Assay for Matrix Metallopeptidase 1 (MMP1) Biomarker Activity (AID 2283064). To be noted: primary human foreskin fibroblasts; actives raise or lower the signal. In short, it runs like this:
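Primary human foreskin fibroblasts in the hDFCGF system were dosed with test chemical, and MMP1 was measured by ELISA 24 h later. Values come from bidirectional curve fitting against the DMSO baseline.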

Read-out in assay [3]: Vascular cell adhesion molecule 1 (VCAM1), VCAM1 (gene 7412)
The assay is described as follows: BSK_hDFCGF_VCAM1: BioMAP Diversity Plus: hDFCGF Assay for Vascular cell adhesion molecule 1 (VCAM1) Biomarker Activity (AID 2283065).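 On AC50: VCAM-1 protein level quantified by ELISA after 24 h chemical exposure.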 To be noted: primary human foreskin fibroblasts; actives raise or lower the signal. In short, it runs like this: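 Cells are dosed, cultured for 24 h, then VCAM-1 is quantified by ELISA; signal increases and decreases are both fitted relative to DMSO.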

Read-out in assay [4]: Plasminogen activator inhibitor-1 (PAI1), SERPINE1 (gene 5054)
Put plainly: BSK_hDFCGF_PAI1: BioMAP Diversity Plus: hDFCGF Assay for Plasminogen activator inhibitor-1 (PAI1) Biomarker Activity (AID 2283066). To be noted: primary human foreskin fibroblasts; actives raise or lower the signal. In short, it runs like this: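 Human foreskin fibroblasts in the hDFCGF system were dosed with compound for 24 h; PAI-1 was quantified by ELISA. Bidirectional curve fitting used DMSO as negative control and baseline.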

Read-out in assay [5]: Intercellular Adhesion Molecule 1 (ICAM1), ICAM1 (gene 3383)
Put plainly: BSK_KF3CT_ICAM1: BioMAP Diversity Plus: KF3CT Assay for Intercellular Adhesion Molecule 1 (ICAM1) Biomarker Activity (AID 2283067). To be noted: primary human keratinocytes with fibroblasts; actives raise or lower the signal. Summed up: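 Dose the keratinocyte/fibroblast co-culture, wait 24 h, measure ICAM-1 by ELISA, then fit increases or decreases against DMSO. Cytotoxicity is checked in parallel cultures by SRB total-protein staining.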

Read-out in assay [6]: Interferon-gamma inducible Protein 10 (IP10), CXCL10 (gene 3627)
The assay is described as follows: BSK_KF3CT_IP10: BioMAP Diversity Plus: KF3CT Assay for Interferon-gamma inducible Protein 10 (IP10) Biomarker Activity (AID 2283068). Conditions: primary human keratinocytes with fibroblasts; actives raise or lower the signal. In short, it runs like this: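 In a primary skin co-culture of keratinocytes and fibroblasts, IP-10 is quantified by ELISA at 24 h after dosing. SRB staining of parallel wells monitors overt toxicity. Curves are fitted both directions against DMSO.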

The nature of assay [7]: BSK_KF3CT_SRB: Viability Assessment in the BioMAP Diversity Plus: KF3CT Assay (AID 2283069). Conditions: primary human keratinocytes with fibroblasts. Summed up:
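Human primary keratinocyte plus foreskin fibroblast co-culture exposed to chemicals for 24 h. Total protein measured by 0.1% sulforhodamine B staining after 10% TCA fixation, read at 560 nm; bidirectional fitting versus DMSO baseline.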

Read-out in assay [8]: Interleukin-1 alpha (IL1a), IL1A (gene 3552)
Put plainly: BSK_KF3CT_IL1a: BioMAP Diversity Plus: KF3CT Assay for Interleukin-1 alpha (IL1a) Biomarker Activity (AID 2283070). Conditions: primary human keratinocytes with fibroblasts; actives raise or lower the signal. In short, it runs like this:
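Human keratinocyte plus foreskin fibroblast primary co-culture, sampled 24 h after chemical dosing. IL-1a measured by ELISA; responses fitted bidirectionally against DMSO baseline (negative control), so gain or loss of signal both count.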

Read-out in assay [9]: TIMP metallopeptidase inhibitor 2 (TIMP2), TIMP2 (gene 7077)
Put plainly: BSK_KF3CT_TIMP2: BioMAP Diversity Plus: KF3CT Assay for TIMP metallopeptidase inhibitor 2 (TIMP2) Biomarker Activity (AID 2283071). Conditions: primary human keratinocytes with fibroblasts; actives raise or lower the signal. Summed up:
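Human primary keratinocyte/foreskin fibroblast co-culture dosed with chemical and sampled at 24 h. TIMP-2 levels quantified by ELISA; bidirectional fitting against DMSO negative control as baseline.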

Read-out in assay [10]: Transforming growth factor beta 1 (TGFb1), TGFB1 (gene 7040)
The assay is described as follows: BSK_KF3CT_TGFb1: BioMAP Diversity Plus: KF3CT Assay for Transforming growth factor beta 1 (TGFb1) Biomarker Activity (AID 2283072). Conditions: primary human keratinocytes with fibroblasts; actives raise or lower the signal. In short, it runs like this:
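Human keratinocyte plus foreskin fibroblast primary co-culture, dosed with chemical for 24 h. TGF-b1 quantified by ELISA. Activity fitted bidirectionally against DMSO negative control as baseline.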

Read-out in assay [11]: C-C motif chemokine 2 (Homo sapiens) (UniProt P13500)
Put plainly: BSK_KF3CT_MCP1: BioMAP Diversity Plus: KF3CT Assay for Monocyte Chemoattractant Protein 1 (MCP1/CCL2) Biomarker Activity (AID 2283073). Conditions: primary human keratinocytes with fibroblasts; actives raise or lower the signal. Summed up:
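Keratinocytes and foreskin fibroblasts were co-cultured, dosed with chemical, and sampled 24 h later. MCP-1 was quantified by ELISA, and the endpoint was analyzed with bidirectional fitting using DMSO as negative control.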

Read-out in assay [12]: Matrix Metallopeptidase 9 (MMP9), MMP9 (gene 4318)
The assay is described as follows: BSK_KF3CT_MMP9: BioMAP Diversity Plus: KF3CT Assay for Matrix Metallopeptidase 9 (MMP9) Biomarker Activity (AID 2283074). Conditions: primary human keratinocytes with fibroblasts; actives raise or lower the signal. Summed up:
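Keratinocyte plus foreskin fibroblast human primary skin co-culture was dosed with chemical and MMP-9 was quantified by ELISA 24 h later. Bidirectional curve fitting used DMSO as negative control and activity baseline.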

Read-out in assay [13]: CD40, CD40 (gene 958)
Put plainly: BSK_LPS_CD40: BioMAP Diversity Plus: LPS Assay for CD40 Biomarker Activity (AID 2283076). To be noted: primary human HUVEC with PBMC; actives raise or lower the signal. In short, it runs like this:
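CD40 signal, measured by ELISA, is fitted in both directions relative to DMSO vehicle. The system is an LPS-driven human vascular primary co-culture of endothelial cells and PBMC, sampled 24 h after compound addition.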

Read-out in assay [14]: E-selectin (Homo sapiens) (UniProt P16581)
Put plainly: BSK_LPS_Eselectin: BioMAP Diversity Plus: LPS Assay for Eselectin Biomarker Activity (AID 2283077). Conditions: primary human HUVEC with PBMC; actives raise or lower the signal. Summed up:
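Signal of E-selectin, detected by ELISA, served as the endpoint; cells were umbilical vein endothelium with PBMC, read 24 h after treatment. DMSO defined baseline, and both increases and decreases were fitted.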

Read-out in assay [15]: Interleukin-8 (IL8), CXCL8 (gene 3576)
The assay is described as follows: BSK_LPS_IL8: BioMAP Diversity Plus: LPS Assay for Interleukin-8 (IL8) Biomarker Activity (AID 2283078). To be noted: primary human HUVEC with PBMC; actives raise or lower the signal. Summed up:
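Endothelial cells and PBMC from human donors are co-cultured, treated with chemicals and LPS, then assayed for IL-8 by ELISA after 24 h. Parallel SRB staining (0.1% SRB after 10% TCA fixation, 560 nm) flags cytotoxicity.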

Assay [16] can be described thus: BSK_LPS_SRB: Viability Assessment in the BioMAP Diversity Plus: LPS Assay (AID 2283079).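 Further: total protein by sulforhodamine B absorbance as a cytotoxicity measure; measured one day after compound addition.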 Conditions: primary human HUVEC with PBMC. Summed up: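 Overt cytotoxicity was gauged by sulforhodamine B total-protein staining in a primary human vascular endothelial and mononuclear cell co-culture 24 h post-dosing. Activity was fitted in both directions relative to DMSO.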

Read-out in assay [17]: Interleukin-1 alpha (IL1a), IL1A (gene 3552)
Put plainly: BSK_LPS_IL1a: BioMAP Diversity Plus: LPS Assay for Interleukin-1 alpha (IL1a) Biomarker Activity (AID 2283080). To be noted: primary human HUVEC with PBMC; actives raise or lower the signal. Summed up: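 Measured: IL-1 alpha via ELISA at 24 h in LPS-activated human umbilical vein endothelium–PBMC co-culture. Baseline: DMSO, bidirectional fitting.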

Read-out in assay [18]: Monocyte Chemoattractant Protein-1 (MCP1), CCL2 (gene 6347)
Put plainly: BSK_LPS_MCP1: BioMAP Diversity Plus: LPS Assay for Monocyte Chemoattractant Protein-1 (MCP1) Biomarker Activity (AID 2283081). Conditions: primary human HUVEC with PBMC; actives raise or lower the signal. In short, it runs like this:
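LPS-stimulated HUVEC/PBMC co-culture; chemical, 24 h; MCP-1 by ELISA; bidirectional fit vs DMSO; cytotoxicity via SRB (0.1% stain, 10% TCA fix, 560 nm) in parallel wells.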

Assay [19] is described as follows: BSK_LPS_PGE2: BioMAP Diversity Plus: LPS Assay for Prostaglandin E2 (PGE2) Biomarker Activity (AID 2283082). Conditions: primary human HUVEC with PBMC; actives raise or lower the signal. Summed up:
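HUVEC plus PBMC co-culture stimulated with LPS; secreted PGE2 quantified by ELISA 24 h after chemical dosing. Activity fitted bidirectionally against DMSO as negative control and baseline; parallel SRB total-protein staining served as cytotoxicity check.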

Read-out in assay [20]: urokinase plasminogen activator (uPA), PLAU (gene 5328)
Put plainly: BSK_KF3CT_uPA: BioMAP Diversity Plus: KF3CT Assay for urokinase plasminogen activator (uPA) Biomarker Activity (AID 2283075). Conditions: primary human keratinocytes with fibroblasts; actives raise or lower the signal. Summed up:
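Human keratinocyte plus foreskin fibroblast primary co-culture exposed to chemical for 24 h. uPA levels were quantified by ELISA, and activity was fitted bidirectionally against a DMSO negative-control baseline.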

The source made the active and inactive calls. How the source made its calls: active means hit-call score of the fitted dose curve at least 0.9, where 1 is the maximum; inactive means score below 0.9.

A word on the AC50: it is the concentration giving half of the maximal activity seen.

Chain of E-selectin (Homo sapiens) (P16581 whole entry, looked up): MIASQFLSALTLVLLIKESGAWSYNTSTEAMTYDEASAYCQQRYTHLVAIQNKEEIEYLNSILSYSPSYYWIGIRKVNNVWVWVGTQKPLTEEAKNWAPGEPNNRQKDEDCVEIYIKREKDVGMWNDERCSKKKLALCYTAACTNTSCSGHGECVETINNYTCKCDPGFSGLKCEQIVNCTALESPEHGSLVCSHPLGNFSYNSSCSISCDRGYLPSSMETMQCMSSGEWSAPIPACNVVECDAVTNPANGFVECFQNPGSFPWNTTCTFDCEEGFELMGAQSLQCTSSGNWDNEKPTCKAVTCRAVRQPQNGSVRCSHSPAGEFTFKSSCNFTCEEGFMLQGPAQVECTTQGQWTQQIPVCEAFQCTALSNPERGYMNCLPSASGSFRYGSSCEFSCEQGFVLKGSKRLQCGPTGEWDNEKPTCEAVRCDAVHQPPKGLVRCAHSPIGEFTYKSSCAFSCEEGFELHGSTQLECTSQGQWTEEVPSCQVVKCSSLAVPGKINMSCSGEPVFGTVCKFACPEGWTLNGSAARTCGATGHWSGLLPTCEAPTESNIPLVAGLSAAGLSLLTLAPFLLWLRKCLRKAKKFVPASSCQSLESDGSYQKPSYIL

In the case of `NC(N)=O`, the outcome in assay [1], in assay [2], in assay [3], in [4], in assay [5] and in assay [6] was inactive. In addition, the outcome in assay [7], in assay [8], in assay [9], in assay [10], in [11] and in assay [12] was inactive. Moreover, the result in assay [13], in assay [14], in assay [15], in assay [16], in assay [17] and in assay [18] was inactive. Also, the outcome in [19] was inactive.

Take `CCCCCCOC(=O)CC(CC(=O)OCCCCCC)(OC(=O)CCC)C(=O)OCCCCCC`: the result in assay [1], in [2], in assay [3], in assay [4], in assay [5] and in [6] was inactive. Also, the outcome in assay [7], in assay [8], in [9], in assay [11], in assay [12] and in [20] was inactive. Further, the outcome in assay [13], in assay [14], in assay [15], in assay [16], in assay [17] and in assay [18] was inactive. Besides, the result in [19] was inactive.

With `Cc1nc(-c2ccccn2)ncc1C(=O)Nn1cc(C)c2cc(F)ccc21`, the result in assay [1], in assay [2], in assay [3], in assay [4], in [5] and in assay [6] was inactive. For the same compound, the result in assay [7], in [8], in assay [9], in [11], in assay [12] and in [20] was inactive. The result in assay [13], in assay [14], in [15], in assay [16], in assay [17] and in [18] was inactive. For the same compound, the outcome in [19] was inactive.

For `CCCCN1C(=O)[C@@H]([C@H](O)C2CCCCC2)NC(=O)C12CCN(Cc1ccc(Oc3ccc(C(=O)O)cc3)cc1)CC2`, the outcome in [1], in [4], in assay [5], in assay [6], in [7] and in [8] was inactive. Also, the result in [9], in assay [11], in [12], in assay [20], in [13] and in assay [14] was inactive. Also, the result in assay [15], in assay [16], in assay [17], in assay [18] and in assay [19] was inactive. For the same compound, the concentration at half-maximal activity (AC50) in assay [2] is 7.18 µM (active); in assay [3], 31 µM (active).
